Mac1 fbg enh = enhancers of human CD11b/CD18 binding to fibrinogen. P05107+P11215. K562 CD11b/CD18 adhesion to fibrinogen, ATPlite luminescence. activation, % at 10 µM. hit rate 0.07% among 93,000. AID 1499;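 active means 10 µM primary screen giving 50% or more activity, confirmed by 40% or more on retest at that dose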
ERa SRC1 pot = ER-alpha (human) coactivator binding potentiation | hit rate 1.3% among 86,000 | TR-FRET ERalpha-LBD/SRC-Cy5 coactivator binding, 2 h; 100 = basal binding, no effect | coactivator binding (% of control), % at 25.6 µM; in the data active means activity above about 200%;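 further: binding measured in presence of low estradiol as agonist stimulus; 0% = peptide alone without receptor and 100% = receptor with peptide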
Target sequence (P03372 whole entry, looked up, the tested form may be a part): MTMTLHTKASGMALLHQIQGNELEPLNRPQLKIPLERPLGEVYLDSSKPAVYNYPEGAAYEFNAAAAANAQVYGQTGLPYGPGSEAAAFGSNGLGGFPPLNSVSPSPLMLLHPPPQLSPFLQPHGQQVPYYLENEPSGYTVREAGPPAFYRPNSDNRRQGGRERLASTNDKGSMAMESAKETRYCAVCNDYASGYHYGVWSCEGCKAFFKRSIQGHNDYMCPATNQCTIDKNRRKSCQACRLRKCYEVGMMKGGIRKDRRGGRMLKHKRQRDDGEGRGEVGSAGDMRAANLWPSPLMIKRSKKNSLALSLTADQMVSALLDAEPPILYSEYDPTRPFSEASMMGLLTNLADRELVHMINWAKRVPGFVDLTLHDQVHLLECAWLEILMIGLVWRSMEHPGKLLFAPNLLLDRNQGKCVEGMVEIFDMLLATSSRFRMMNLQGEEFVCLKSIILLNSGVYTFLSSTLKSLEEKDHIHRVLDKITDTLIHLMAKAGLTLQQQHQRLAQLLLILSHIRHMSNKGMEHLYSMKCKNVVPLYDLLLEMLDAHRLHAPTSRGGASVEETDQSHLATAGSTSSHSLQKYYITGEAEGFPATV
Mac1 fbg inh = CD11b/CD18-fibrinogen binding inhibition; hit rate 0.54% among 93,000; AID 1497; K562 CD11b/CD18 adhesion to fibrinogen, ATPlite luminescence; Mn2+ added to activate the integrin; inhibition, % at 10 µM;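 active means primary inhibition of 50% or more at 10 µM, then 40% or more on retest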
FAK blocker = inhibitors of human focal adhesion kinase | hit rate 0.84% among 97,000 | inhibition, %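 (tested at 7 µM)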 | AID 727 | biochemical FAK kinase activity assay | Q05397; in the data active means inhibition above about 19%;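 further: 0% = DMSO and 100% = reference compound high control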
ERa SRC1 inh = blocks coactivator binding to human estrogen receptor alpha. inhibition, % at 25.6 µM. P03372. TR-FRET ER-alpha LBD / SRC-1 peptide, estradiol-bound. AID 629. hit rate 1.7% among 86,000; in the data active means inhibition above about 50%;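 further: 0% = receptor plus peptide control and 100% = peptide only without receptor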
ERb SRC1 inh = blocks coactivator binding to human estrogen receptor beta | TR-FRET ER-beta LBD / SRC1-Cy5 peptide binding; receptor agonist-loaded with 1 µM estradiol | inhibition, % at 25.6 µM | hit rate 1.3% among 86,000 | AID 633;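 active means compounds whose percent inhibition of the receptor-coactivator binding signal exceeds about 50% in the single-dose screen, limit read from the data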;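 further: 0% = receptor plus peptide wells without compound and 100% = peptide-only wells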
Active calls of the source: *; · = no result given; [ ] = another dose, or the depositor's remark. Shown are actives, neighbours in structure and some others; about 3.5% of the full set was active somewhere.

SMILES	Mac1 fbg enh	ERa SRC1 pot	Mac1 fbg inh	FAK blocker	ERa SRC1 inh	ERb SRC1 inh
CCc1nc2sc3ccccc3c(=O)c2c(=O)n1Cc1ccco1	·	57	·	·	76*[fluorescence artefact?]	68*
Cc1nnc2sc(-c3ccc(NC(=O)c4ccc(-c5ccc(Cl)cc5Cl)o4)cc3)nn12	·	110	·	28*	70*	49
O=C(Nc1cccc(-c2nnc(-c3ccccc3)o2)c1)c1ccco1	-1	128	-6	·	14	6
CCOC(=O)C1=C(c2ccccc2)N=c2s/c(=C\c3ccco3)c(=O)n2C1c1cccs1 (stereo not given)	·	·	·	21*	·	·
O=C(O)c1ccccc1NS(=O)(=O)c1ccc2c3c(cccc13)C(=O)N2	-6	·	-3	·	·	·
CCN(CC)c1ccc(NC(=O)c2cnn(CC)c2)cc1	-2	38	5	-7	38	78*[fluorescence artefact?]
COc1ccc(C2OC(=O)CC2C(=O)NC2CCCC(C)C2C)cc1OC (stereo not given)	-2	105	4	-2	1	1
O=C(NCc1ccc2c(c1)OCO2)c1cc2c(s1)CSC2	·	74	·	·	27	31
CCn1cc([N+](=O)[O-])c(C(=O)N2N=C(c3ccc4ccccc4c3)CC2c2cc(Br)ccc2O)n1 (stereo not given)	·	104	·	0	41	51*[fluorescence artefact?]
Oc1ccc(C=Nc2ccc(N3CCOCC3)cc2)c(O)c1	7	49	3	·	58*	69*
O=c1c2c3c(sc2nc(NCCO)n1Cc1ccco1)CCCCC3	0	·	4	·	·	·
Cc1nn(Cc2ccccc2)c(C)c1NC(=O)CSc1nnc(-c2cc(Cl)ccc2O)n1C	8	58	-36	1	53*	47
CCOc1cc(-n2cnnn2)c(OCC)cc1NC(=O)c1cnccn1	6	137	-18	·	55*	26
Oc1ccc(-c2cn3c(n2)SCC3)cc1O	-1	20	-23	4	75*[fluorescence artefact?]	94*[fluorescence artefact?]
COc1cc(NC(=O)c2ccc3c(c2)OCO3)c2ncccc2c1	·	137	·	4	14	13
Cc1ccc(S(=O)(=O)NCc2ccncc2)cc1	-5	132	69*	-1	-5	-1
Cn1c(SCC(=O)Nc2ccc3c(c2)oc2ccccc23)nnc1-c1ccccc1	53	251*[fluorescence artefact?]	7	14	52*	31
Nc1c(Cl)cc(Cl)cc1C(=O)OCC(=O)NC1CC1	-2	59	-18	3	40	55*
Cc1ccc(N=Cc2ccc(O)cc2O)cc1F	-4	·	8	0	·	·
CCC(Sc1nnc(-c2ccc(C)c(Cl)c2)n1CC)C(=O)Nc1nccs1 (stereo not given)	-4	123	56*	·	3	-1
O=c1[nH]c2cc3c(cc2cc1CN(Cc1ccccc1)Cc1nnnn1Cc1ccco1)OCCO3	-1	216*	4	0	20	26
Cc1cccc(OCCCCc2c(C)n[nH]c2C)c1C	-8	86	90*	-2	5	-1
COc1ccc(OC)c(-c2nnc(-c3ccc(C)o3)o2)c1	5	103	-13	-8	-1	11
Cc1oc2c(C)c(O)ccc2c(=O)c1-c1cnn(-c2ccccc2)c1	·	181	·	6	70*[fluorescence artefact?]	60*[fluorescence artefact?]
Cc1ccc(-n2nc(C)c3c(-c4cccs4)c(C#N)c(N)nc32)cc1	3	210*[fluorescence artefact?]	3	1	10	19
SMILES	Mac1 fbg enh	ERa SRC1 pot	Mac1 fbg inh	FAK blocker	ERa SRC1 inh	ERb SRC1 inh
S=c1[nH]nc(-c2cc(-c3ccco3)[nH]n2)n1-c1ccccc1Cl	2	43	0	6	33	50*
O=C(NCC1c2ccccc2CCN1C(=O)CN1C(=O)c2ccccc2C1=O)C1CCCCC1 (stereo not given)	-3	96	-1	-3	2	2
c1ccc2c(CCNc3ncnc4nc[nH]c34)cccc2c1	·	112	·	21*	4	-2
CC1CCN(CCCNC(=O)c2ccc(CS(=O)(=O)Cc3ccccc3F)o2)CC1	·	125	·	-2	-1	3
Cn1c(CN2CCCC2)nc2cc(NC(=O)COc3ccccc3)ccc21	-3	·	-3	-7	·	·
COc1ccccc1-c1nnc2sc(-c3ccc(N(C)C)cc3)nn12	15	·	15	·	·	·
CCCOc1ccccc1NC(=O)c1ccc(N)cc1	5	104	-24	3	-6	-8
COc1cccc(C(=O)Nc2cccc(-c3nnc(-c4ccco4)o3)c2)c1	-5	102	6	-3	-13	-1
CC(=O)Nc1ccc(OCC(O)Cn2cnc3ccccc32)cc1 (stereo not given)	·	636*[fluorescence artefact?]	·	-1	-5	-7
O=C(N/N=C/c1ccc(N2CCOCC2)o1)c1cccc(F)c1	·	111	·	-2	-15	-4
CCS(=O)(=O)N1Cc2ccccc2CC1C(=O)N1CCN(c2cccc(C)c2C)CC1 (stereo not given)	41	61	-4	8	80*[fluorescence artefact?]	51*
Cc1ccccc1Cn1ccc(NC(=O)c2cnn3c2NC(c2ccccc2)CC3C(F)(F)F)n1 (stereo not given)	-6	104	-2	0	-7	2
CCOc1ccc(N2C(=O)c3cccnc3C2Nc2ccc(Cl)cc2)cc1 (stereo not given)	·	107	·	2	6	2
COc1cccc(-n2c(SCC(N)=O)nc3c([nH]c4ccccc43)c2=O)c1	-2	633*[fluorescence artefact?]	-7	·	4	-6
CCCOc1ccc(-c2nnc(-c3cccs3)o2)cc1	·	215*[fluorescence artefact?]	·	-2	15	17
CCOC(=O)C1C2C=CC3(CN(c4cccc(Cl)c4)C(=O)C13)O2 (stereo not given)	1	111	4	0	-7	11
CN(CCCC(=O)Nc1ccncc1)S(=O)(=O)c1ccc(Cl)cc1	-6	105	50*	7	-2	-1
CCn1nnnc1SCC(=O)c1cc(OC)ccc1OC	-6	112	2	·	-7	-4
Cc1ccc2cc(C)c(NCCO)nc2c1	0	96	9	1	5	3
CN1CCN(c2ccc(NC(=O)COc3ccccc3Cl)cc2)CC1	-2	28	10	18	57*[fluorescence artefact?]	72*[fluorescence artefact?]
Cc1nc2ncnn2c(N2CCN(C(=O)Cc3cccs3)CC2)c1C	4	27	13	2	90*[fluorescence artefact?]	85*[fluorescence artefact?]
Cc1cc(=O)n2[nH]c(-c3ccccc3Cl)cc2n1	·	105	·	1	-5	1
COCCNC(=O)c1c(N)n(-c2ccccc2)c2nc3ccccc3nc12	-4	79	-6	4	3	25
CCN(CC)C(=O)c1sc(NC(=O)c2ccoc2C)c(C(=O)OC)c1C	1	91	8	·	-12	0
CSc1nc(SCC(=O)NCc2ccco2)c2c3c(sc2n1)CN(C)CC3	·	58	·	22*	52*[fluorescence artefact?]	35
CCN(CC#CCC1(O)c2ccccc2-c2ccccc21)C(C)C	-3	·	8	-15	·	·
Cc1ccc(S(=O)(=O)NCC23C=CC(O2)C2C(=O)N(c4ccccc4)C(=O)C23)cc1 (stereo not given)	-2	·	0	-3	·	·

Bioassay records from PubChem.
